# High-throughput results from PubChem.
# Compounds with a hit are over-represented: about 3.4% of the library has one in this group of screens.
# RE007 growth inh: less growth of the S. pombe RE007 Vpr strain | actives 0.21% (n = 360,000) | Potency, µM (top dose mostly 92.2 µM), for inactives: at the top dose activity change, negative = less growth, usual class: inhibitors | S. pombe RE007 Vpr strain, BacTiter-Glo ATP luminescence, 24 h; active = well fitted falling curve with a large enough effect; inconclusive = small, poorly fitted or top-dose-only effect; inactive = no such curve, though single readings can be large or run the other way; also: nearly all actives have a fitted effect of over 50% in size
#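 Fission yeast RE007 carrying one integrated HIV-1 vpr copy, seeded at OD 0.01 in PMG+AL medium with 23 nL pinned compound. Grown 24 h at 30 degrees; viability read by BacTiter-Glo luminescence after 5 min.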
# Giardia FBPA inh: inhibitors of Giardia lamblia fructose-1,6-bisphosphate aldolase; actives 0.71% (n = 290,000); purified Giardia FBPA; A8B2U2; Potency, µM (series often up to 59.6 µM), without a hit: at the highest dose activity, negative = inhibition, actives largely listed as inhibitors; also: nearly all actives have a fitted effect of over 55% in size
# Target sequence (A8B2U2 whole entry, looked up): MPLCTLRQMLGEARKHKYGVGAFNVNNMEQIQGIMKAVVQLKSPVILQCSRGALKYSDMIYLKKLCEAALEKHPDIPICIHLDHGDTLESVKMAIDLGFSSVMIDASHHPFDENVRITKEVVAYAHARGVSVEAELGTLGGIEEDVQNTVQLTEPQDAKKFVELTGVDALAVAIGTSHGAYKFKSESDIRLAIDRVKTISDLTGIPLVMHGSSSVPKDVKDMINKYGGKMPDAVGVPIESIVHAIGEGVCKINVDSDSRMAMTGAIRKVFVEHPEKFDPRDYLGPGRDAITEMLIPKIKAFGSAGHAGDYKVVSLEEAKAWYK
#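 40 nM FBPA preincubated 10 min at RT with compound (up to 57.5 uM final), then substrate plus GAPDH/TPI/NAD/arsenate coupling and diaphorase/resazurin added. Fluorescence read after 20 min at RT, 525/598 nm.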
# AmpC inh detg: inhibitors of E. coli AmpC beta-lactamase with detergent; P00811; AmpC hydrolysis of nitrocefin, absorbance 480 nm, 0.01% Triton; Potency, µM (titrated, usually from 114 µM), for inactives: at the highest dose activity change, negative = inhibition, actives largely listed as inhibitors; actives 0.041% (n = 370,000);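 also: 0% = no-compound wells and -100% = no-enzyme wells; nearly all actives have a fitted effect of over 25% in size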
#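 AmpC (5.3 nM in the dispensed reagent) in 20 mM phosphate pH 7.0 with 0.01% (detergent screen) or 0.0001% Triton X-100 was preincubated with compounds for 15 min at room temperature. Nitrocefin was then added from an 800 uM solution, and hydrolysis was followed at 480 nm.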
# Sm TGR block: blocks Schistosoma mansoni thioredoxin glutathione reductase; actives 3% (n = 360,000); Potency, µM (highest dose often 114 µM), for inactives: top-dose activity change, negative = inhibition, hits mostly inhibitors; AID 485364; Q962Y6; purified TGR, DTNB reduction, TNB absorbance 405 nm; also: nearly all actives have a fitted effect of over 60% in size
#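 TGR 20 nM + NADPH 100 uM (dispensed conc.), cpd preinc 15 min RT; start with NADPH (500 uM addition) then DTNB (15 mM addition). Kinetic TNB absorbance, 405 nm filter. Four-parameter Hill fit across titration.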
# AmpC inh no detg: inhibitors of E. coli AmpC beta-lactamase without detergent; P00811; AmpC nitrocefin hydrolysis, absorbance 480 nm, 0.0001% Triton; Potency, µM (doses to about 57.1 µM), without a hit: at the top dose activity change, negative = inhibition, usual class: inhibitors; actives 0.52% (n = 330,000); AID 485341;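 also: plate controls were no compound for no effect and no enzyme for full effect; nearly all actives have a fitted effect of over 20% in size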
#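 AmpC (5.3 nM in the dispensed reagent) in 20 mM phosphate pH 7.0 with 0.01% (detergent screen) or 0.0001% Triton X-100 was preincubated with compounds for 15 min at room temperature. Nitrocefin was then added from an 800 uM solution, and hydrolysis was followed at 480 nm.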
# Numbers without * were called inactive; ? = inconclusive; · = no result given; [ ] = remark or other dose. Unless noted, calls follow the shape of the dose curve; as a rule, active = well fitted curve in the direction sought with a large enough effect; inconclusive = small, poorly fitted or top-dose-only effect, or another doubt; inactive = no such curve, though single readings can be large; an effect the other way counts as inactive or inconclusive. Unless noted, % is scaled to controls: 0 for no effect and ±100 for the full control effect; potency is read from the fitted curve at half-maximal effect.
SMILES,RE007 growth inh,Giardia FBPA inh,AmpC inh detg,Sm TGR block,AmpC inh no detg
CCCCOC(=O)c1cccc(NC(=O)CC)c1,-20%,8%,-3%,-1%,-38%
Cc1cc(C)c2c(SC(C)C)nc(N)nc2n1,·,5%,-8%,-2%,-11%
COc1cc(NC(=O)c2ccc(-c3cccc([N+](=O)[O-])c3)o2)ccc1NC(=O)C(C)C,-23%,-3%,?,-22%,-15%
O=C(CC1C(=O)NCCN1Cc1ccccc1C(F)(F)F)NC1CCCCCC1 (stereo not given),8%,-20%,?,25µM*,55%
Cc1c(Cl)cnc(NC(=O)COC(=O)c2cc3c(s2)CCC(C)C3)c1Cl (stereo not given),10%,0%,0%,5%,-16%
CC1=C(/C=C/C(C)=C\C=C\C(C)=C\C(=O)O)C(C)(C)CCC1,·,2%,·,·,·
OC(CCN1CCCCC1)(c1ccccc1)C1CCCCC1 (stereo not given),9%[18.4 µM],-2%,?,0%,-26%
NC1=NC(=Nc2cccc(S(N)(=O)=O)c2)c2ccccc21,-2%,-5%,3%,15%,-4%
C/C(CCc1ccccc1)=N\NC(=S)NCCc1ccccc1,2%,23%,-9%,-1%,-31%
CC(=O)c1cccc(OCc2cc(C(=O)N3C[C@H]4CC[C@H]3C4)no2)c1,5%,·,5%,7%,40%
C[C@@H](C(=O)Nc1ccc(SC(F)F)cc1)N1C(=O)C2CCCCC2C1=O (stereo not given in full),1%,·,·,·,-12%
O=C1ON=C(c2ccccc2)/C1=C/c1ccc(-c2ccccc2[N+](=O)[O-])o1,33%,-25%,?,11µM*,-51%
Cc1ccc(-c2nn(-c3ccccc3)cc2/C=C/C(=O)O)o1,-7%,-12%,-4%,32µM*,-13%
c1ccc(Oc2cc(-n3cccn3)ncn2)cc1,-27%,-1%,-9%,-6%,-10%
O=C(CSc1n[nH]c(=O)n1-c1cccnc1)N1CCOCC1,2%,2%,1%,8%,18%
COc1ccc(-c2noc(CN(C)CCC3CCCCO3)n2)cc1 (stereo not given),?,4%,4%,-6%,11%
Cc1cc(C)cc(NC(=O)Cn2c(SCc3cc(C)ccc3C)nc3ccncc32)c1,·,1%,-23%,-6%,?
CCc1nc2ccc(C(=O)NCc3ccc(C)o3)cc2nc1CC,-4%,·,-1%,?,2%
Cc1ccc(NS(=O)(=O)c2cc(C(=O)Nc3cccnc3)ccc2C)cc1,2%,·,6%,-3%,28µM*
COc1ccccc1NC(=O)c1c(NCc2ccc(C)o2)sc2c1CCC(C)C2 (stereo not given),·,·,17%,32µM*,·
CCCCCCNC(=O)c1cc(-c2ccco2)nc2ccccc12,34%,0%,-2%,3.2µM*,4%
Oc1c(Br)cc(C2N=C(c3ccccc3)NO2)cc1Br (stereo not given),?,8%,-7%,50µM*,-20%
CCN(CC)C(=O)CSc1nnc(-c2ccco2)n1Cc1ccco1,-8%,-3%,0%,50µM*,-12%
CC(C)Cc1cc(C(=O)N2CCN(c3ccc(F)cc3)CC2)no1,-3%,-1%,3%,17%,0.32µM*
COc1ccc(C(=O)N/C(=C/c2ccco2)C(=O)N2CCCCCC2)cc1,-5%,-17%,-1%,45µM*,-3%
O=Cc1sc(=O)n(Cc2cccc(C(=O)O)c2)c1Cl,-2%,-6%,-2%,3%,-30%
O=C(Cn1ncc(Cl)c(Cl)c1=O)NCC1CCCCC1,19%,8%,-11%,35µM*,-29%
CCC(=O)N1CCc2cc(Br)cc(S(=O)(=O)NCc3ccco3)c21,10%,10%,3%,35µM*,-20%
O=S(=O)(c1ccccc1)c1nc(-c2ccco2)oc1NCCCN1CCOCC1,13%,-2%,5%,28µM*,38%
COc1ccccc1NC(=O)c1c(NC(=O)Cc2ccccc2)sc2c1CCC(C(C)(C)C)C2 (stereo not given),·,·,6%,6%,·
